High-throughput results as filed in PubChem.
HCMV inh: human cytomegalovirus inhibition; HFF cells, HCMV-luciferase reporter, 72 h; stronger effect = lower value; 410,000 tested, 4.5% active; activity change, negative = inhibition, % at 57.5 µM; in the data active means activity change below about -60%; inconclusive means no clear call, values can overlap the other calls; inactive means above about -39%
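Compounds were evaluated in HFFs infected with an HCMV luciferase reporter virus (MOI 1 PFU/cell). Luciferase in lysates collected 72 h post infection served as the replication measure.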
MARV entry inh: Marburg virus entry inhibition. Potency, µM (highest dose often 37.8 µM), inactives show at the highest dose activity change, negative = inhibition, actives largely listed as inhibitors. Marburg virus pseudotyped entry inhibition, cell reporter. 300,000 tested, 1.8% active; calls by dose curve; tested in HEK293 cells; further: potency means the concentration at half of the fitted maximal effect
Vaccinia Venus: vaccinia inhibition (Venus reporter); Vaccinia virus Venus reporter expression, fluorescence; 330,000 tested, 0.46% active; Potency, µM (titrated, usually from 36.5 µM), for inactives: top-dose activity change, negative = inhibition, usual class: inhibitors; calls by dose curve; tested in A549 cells; further: potency means the concentration at half of the fitted maximal effect; nearly all actives have a fitted effect of over 30% in size
FMDV antiviral: foot and mouth disease virus antiviral activity. FMDV antiviral cell-based qHTS. 410,000 tested, 1.2% active. Potency, µM (series often up to 57.9 µM), inactives show at the highest dose activity change, negative = inhibition, actives largely listed as inhibitors; calls by dose curve; tested in HEK293T cells; further: read-out not given here; potency means the concentration at half of the fitted maximal effect; nearly all actives have a fitted effect of over 45% in size
VACV mCherry inh: inhibitors of vaccinia virus infection (mCherry reporter signal). Vaccinia virus mCherry reporter infection, fluorescence. Potency, µM (doses to about 36.5 µM), without a hit: top-dose activity change, negative = inhibition, actives largely listed as inhibitors. 310,000 tested, 0.63% active. AID 720579; calls by dose curve; tested in A549 cells; further: potency means the concentration at half of the fitted maximal effect; nearly all actives have a fitted effect of over 35% in size
Lassa entry inh: inhibitors of Lassa virus binding or cell entry; Lassa virus pseudotype entry inhibition, cell reporter; Potency, µM (titrated, usually from 37.9 µM), inactives show at the highest dose activity change, negative = inhibition, hits mostly inhibitors; 300,000 tested, 1.2% active; AID 540256; calls by dose curve; tested in HEK293 cells; further: potency means the concentration at half of the fitted maximal effect; nearly all actives have a fitted effect of over 50% in size
Starred values were filed as active, the others as inactive; i = inactive; u = inconclusive; x = not tested or not shown; ! = a repeat was not active; [ ] = dose if it differs, or a comment. Compounds with a hit are over-represented: about 6.5% of the library has one in this group of screens. On the % scale 0 is the no-effect control and ±100 the full control effect.

SMILES	HCMV inh	MARV entry inh	Vaccinia Venus	FMDV antiviral	VACV mCherry inh	Lassa entry inh
O=c1c(-c2ccc(Cl)cc2)nc2cncnc2n1Cc1ccccc1Cl	x	x	x	1%	x	x
CCOc1ccc(CNC(=O)CCS(=O)(=O)c2cc3c(cc2Cl)NC(=O)CO3)cc1OC	4	x	-8%	-8%	-13%	1%[46.1 µM]
COc1ccc2[nH]cc(CCNc3nc(-c4ccc(N(C)C)cc4)nc4ccccc34)c2c1	x	x	x	0%	x	x
Cc1c(C(=O)Nc2cccc(C(F)(F)F)c2)oc2ccc(S(=O)(=O)N3CCC4(CC3)OCCO4)cc12	-11	x	-25%	16µM*	-15%	29%[46.1 µM]
Nc1nonc1-c1nc2ccccc2n1Cc1cccc(Cl)c1	-4	x	-23%	-3%	-12%	u
COc1cccc(/C=N/Nc2cc(-n3nc(C)cc3-c3ccccc3)ncn2)c1O	-96*	u	u	u	13µM*	u
Cc1[nH]c2ccc(C(=O)OCC(=O)NC3(C#N)CCCCC3)cc2c1C	-13	u	u	u	-27%	6.3µM*
O=c1c(-c2ccco2)nc2ccccc2n1/C=C(/c1ccc(C(F)(F)F)cc1)n1c(=O)[nH]c2ccccc21	1	x	x	x	x	x
c1ccc(C2(NC3=NCCO3)CCCCC2)cc1	-38	x	4µM*	-3%	u	x
O=C(COC(=O)c1ccc([N+](=O)[O-])o1)Nc1ccc(N2CCOCC2)cc1	32	x	x	0%	x	x
Cc1nnsc1SCC(=O)O	-99*	13%	-13%	12%	-15%	-6%
CC(=O)Nc1ccc(S(=O)(=O)N2CCCN(S(=O)(=O)c3ccc(NC(C)=O)cc3)CC2)cc1	24	-4%	-3%	-24%	-13%	1%
COC(=O)c1sccc1NC(=O)c1ccncc1	22	0.1µM*	3%	-7%	-5%	-16%
Cc1ccc(S(=O)(=O)N2CCC([C@@H](C#N)c3ccccc3)CC2)cc1	-17	x	x	x	x	x
CCOc1ccccc1/C=N/Nc1nc(C)cc(=O)[nH]1	x	x	x	-10%	x	x
C[C@H]1CN([C@@H](C)CO)C(=O)CCCn2cc(nn2)CO[C@@H]1CN(C)S(=O)(=O)c1cn(C)cn1	11	x	x	x	x	x
N#C/C(=C/c1ccc(Sc2nc3ccccc3[nH]2)o1)c1cccc(F)c1	-103*	-20%	x	u	x	1%
CC(C)(C)c1ccc(Oc2ccc(N)cn2)cc1	-72*	x	x	u	x	x
O=C(OCCN1C(=O)c2cccc3c(N4CCOCC4)ccc(c23)C1=O)c1ccccc1Cl	u	7.1µM*	-11%	u	i	u
Cc1cc(Br)cn2c(Cc3ccsc3)c(-c3ccco3)nc12	57	x	0%	35µM*	17%	x
COc1ccc(CCNC(=O)c2ccc3c(c2)c(C)c(C)n3Cc2ccc(F)cc2)c(OC)c1OC	0	x	-18%	-11%	-15%	-5%[46.1 µM]
CN1CCN(C(=O)c2ccc3c(c2)S(=O)(=O)c2ccccc2C3=O)CC1	-62*	x	-17%	-13%	u	x
CN1CCCN(C(=O)[C@@H]2C[C@@H](Sc3nc4ccccc4[nH]3)CN2Cc2ccc(-c3ccccc3)cc2)CC1	x	x	-14%	-4%	-19%	x
CC1CCc2c(sc(NC(=O)CSc3ncn[nH]3)c2C#N)C1 (stereo not given)	-66*	x	x	u	x	x
CN1C(=O)/C(=C\c2ccc(Br)s2)C(=O)NC1=S	-1	u	18%	32µM*	i	0%[46.1 µM]
SMILES	HCMV inh	MARV entry inh	Vaccinia Venus	FMDV antiviral	VACV mCherry inh	Lassa entry inh
Cn1c(Nc2ccccc2)nc2cnc(Nc3cccc(Cl)c3)cc21	-7	x	x	x	x	x
CC(C)c1ccc(OCc2cccc(C(=O)N/N=C/c3cccnc3)c2)cc1	171	1.4µM*	-17%	-20%	-22%	u
CCCCN(C)CCCNC(=O)Cn1ncc2c3ccccc3n(Cc3cc(C)ccc3C)c2c1=O	-99*	u	-25%	-22%	-5%	u
CC(C)=CCCN1CCC(NC(=O)C(O)(c2ccccc2)C2CCCC2)CC1 (stereo not given)	x	x	x	-22%	x	x
CCC(C(=O)NCCc1ccc(SC)cc1)n1nc(C)c2c(C)n(-c3ccc(C)cc3)nc2c1=O (stereo not given)	-80*	x	u	u	-21%	u
Cc1cc(/C=C2\SC(=S)N(Cc3ccco3)C2=O)c(C)n1-c1ccccc1	-67*	u	-7%	0%	i	u
Cc1sc2nc(SCC(=O)NCc3ccco3)n(CCc3ccccc3)c(=O)c2c1C	-68*	u	x	0%	x	-23%
CCOC(=O)C1(Cc2ccccc2)CCCN(CCCn2cccn2)C1 (stereo not given)	-30	6%[46.1 µM]	-8%	5%	-12%	u
CCOc1cc(/C=C2/C(=O)ON=C2C)cc(Br)c1O	38	x	6%	u	i	x
O=C(CSc1nc2ccccc2c(=O)[nH]1)N1CCN(S(=O)(=O)c2ccccc2)CC1	45	-10%	x	-16%	x	1%
Cc1ccc(NC(=O)c2ccco2)c(NC(=O)c2ccccc2)c1	3	12%[46.1 µM]	7%	3%	-2%	-2%[46.1 µM]
Cc1occc1C(=O)N/N=C/c1ccc(Cl)c([N+](=O)[O-])c1	-63*	4µM*	-25%	38%	-20%	-5%
COC(=O)Nc1nc2ccc(-c3n[nH]c(=O)c4ccccc34)cc2[nH]1	30	-9%	-14%	-4%	-3%	u
CCCN1Cc2cccc(C(=O)Nc3ccc(OC)cc3OC)c2C1=O	-21	-4%[46.1 µM]	-9%	0%	i	0%[46.1 µM]
COc1cc(C(=O)c2cocc2C(=O)c2ccc3c(c2)OCO3)cc(OC)c1OC	7	u	-18%	-18%	-30%	11%
Cc1cncn1CCc1nc2c3ccccc3nc(SCC(=O)Nc3cccc(Cl)c3)n2n1	-105*!	6.5µM*	u	-17%	-13%	u
Cc1ccccc1NC(=O)CSc1cn(CC(=O)N(C(C)C)C(C)C)c2ccccc12	u	x	-8%	-14%	1%	1%[46.1 µM]
O=c1ccc(/C=C/c2ccccc2)nn1Cc1ccc(F)cc1	2	0%[46.1 µM]	-7%	u	-1%	u
COc1ccc(/C=C2\Sc3ccc(C(=O)NC4CC4)cc3N(C)C2=O)cc1OC	-29	x	x	u	x	x
CC(C)(C)NC(=S)N/N=C/c1cccnc1	-65*	6%[46.1 µM]	-8%[7.34 µM]	6%	i[7.34 µM]	u
CC1(C)CC(=O)C2=C(C1)NC1=C(C(=O)c3ccccc31)C2c1ccc(Cl)cc1 (stereo not given)	-100*	u	u	0%	u	u
O=C1COc2ccc(S(=O)(=O)CCC(=O)N3CCN(c4ccccc4)CC3)cc2N1	-2	x	5%[7.34 µM]	-13%	-12%[7.34 µM]	x
CCC1C(=O)NCCN1Cc1ccc2c(c1)CN(Cc1ccc(OC)c(OC)c1)CCO2 (stereo not given)	x	x	u	-17%	-2%	x
COc1ccc(-c2ccc(NS(=O)(=O)c3cc(C)c(C)cc3C)cc2)nn1	-77*	x	-9%	55%	-17%	19%[46.1 µM]
COC(C(=O)Nc1ccc(S(=O)(=O)Nc2ccc(F)cc2)cc1)c1ccccc1 (stereo not given)	-62*	7.9µM*	u	6%	u	u
Cc1ccc(Cl)cc1N1CCN(C(=O)c2ccc3nc[nH]c3c2)CC1	-61*	u	-9%	-16%	-20%	u
